The list is not random: actives were taken first. Their share in the collection is about 4.2%.
esBAF inh: inhibitors of esBAF chromatin remodeling in mouse ES cells; Bmi1-luciferase knock-in reporter, 24 h; 100% = twice the neutral-well signal; reporter increase, % at 12.5 µM; actives 2% (n = 350,000); AID 602393; in the data active = activation above about 40%; inconclusive = no clear call, values can overlap the other calls;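 note: 0% = median of the plate's neutral control wells and 100% = double that signal; a rise in the Bmi1 reporter signal indicates esBAF inhibition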
hgDAF-12 ag: activates the H. glycines DAF-12 receptor ligand-binding domain | HEK293 GAL4-hgDAF12 UAS-luciferase reporter, agonist luminescence; normalized to butyrate control | activation, % at 6.8 µM | actives 1.8% (n = 370,000) | AID 687014;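 active = activation above a cutoff set at the mean of all screened compounds plus 3 SD, cut at about 10% in these data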;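 note: 0% = DMSO wells and 100% = sodium butyrate wells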
hcDAF12 agonist: activates DAF-12 receptor from parasite H. contortus; HEK293 hcDAF-12 lit1-tk-luc reporter, luminescence; 0% DMSO, 100% Δ7-dafachronic acid; activation, % at 6.8 µM; actives 1.4% (n = 370,000);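 active = activation above the mean of all tested compounds plus 3 SD, cut at about 5.5% in these data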;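 note: 100% = response to 3 µM Δ7-dafachronic acid high control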
Wnt act: activators of Wnt/beta-catenin signaling. Wnt/beta-catenin reporter cell assay, activator, plate reader. activation, % at 9.35 µM. actives 1.2% (n = 300,000). AID 743398; in the data active = activation above about 30%, passing the limit was not always enough; inconclusive = no clear call, values can overlap the other calls;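 note: 0% = neutral control wells and 100% = positive control wells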
ssDAF-12 act: S. stercoralis DAF-12 activation, primary screen; HEK293 ssDAF-12/GRIP1 lit1-tk-luc reporter, luminescence; % of 3 µM dafachronic acid response; actives 1% (n = 370,000); AID 652126; activation, % at 6.8 µM;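 active = activation above the mean over all tested compounds plus 3 SD, cut at about 0.9% in these data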;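 note: 0% = DMSO-only wells and 100% = 3 µM delta7-dafachronic acid wells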
DAX1 StAR inh: blocks DAX1 repression of SF-1 activated StAR promoter; inhibition, % at 6.8 µM; actives 1.1% (n = 370,000); AID 652010; HEK293T StAR-luciferase reporter, SF-1/DAX-1 repression relief;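 active = inhibition above the mean over all tested compounds plus 3 SD, cut at about 3.6% in these data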;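 note: 0% = DAX-1 cells with DMSO and 100% = cells lacking DAX-1 with DMSO; higher inhibition means more luminescence from relief of DAX-1 repression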
LXR ag: activates human LXR-beta, counter-screen for hcDAF-12 agonists; activation, % at 6.8 µM; HEK293 Gal4-LXR tk-luc reporter, luminescence, 24 h; normalized: DMSO 0%, positive control 100%; AID 743027; shares compounds with hcDAF12 agonist; 3,400 tested, under 10 active;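 active = mean percent activation of the reporter above a cutoff set as the average over tested compounds plus their standard deviation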
Target sequence (P55055 whole entry, looked up, the tested form may be a part): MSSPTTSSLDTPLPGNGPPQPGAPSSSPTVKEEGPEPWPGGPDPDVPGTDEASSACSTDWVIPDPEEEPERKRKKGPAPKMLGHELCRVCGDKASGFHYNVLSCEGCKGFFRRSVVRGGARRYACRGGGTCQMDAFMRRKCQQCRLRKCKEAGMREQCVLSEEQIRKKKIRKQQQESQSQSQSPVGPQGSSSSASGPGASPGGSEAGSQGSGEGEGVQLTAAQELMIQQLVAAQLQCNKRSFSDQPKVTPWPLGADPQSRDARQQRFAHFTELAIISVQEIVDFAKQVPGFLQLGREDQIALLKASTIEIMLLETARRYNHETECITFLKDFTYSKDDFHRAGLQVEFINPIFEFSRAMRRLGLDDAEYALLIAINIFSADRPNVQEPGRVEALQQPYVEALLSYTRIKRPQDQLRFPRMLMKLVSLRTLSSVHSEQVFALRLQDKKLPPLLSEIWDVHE
hcDAF12 ag: confirmation of H. contortus DAF-12 agonists; shares compounds with hcDAF12 agonist; HEK293 hcDAF-12 lit1-tk-luc reporter, luminescence; % of Δ7-dafachronic acid response; activation, % at 6.8 µM; actives 61% (n = 3,400);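 active = mean activation across triplicate tests above the threshold derived from the earlier primary screen, cut at about 5.5% in these data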;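 note: 0% = DMSO only wells and 100% = 3 µM Δ7-dafachronic acid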
* marks the source's active call; other numbers are inactive results; ? = inconclusive; . = not tested or not shown.

SMILES | esBAF inh | hgDAF-12 ag | hcDAF12 agonist | Wnt act | ssDAF-12 act | DAX1 StAR inh | LXR ag | hcDAF12 ag
O=C1c2ccccc2CCc2ccccc21 | 8.5 | 1.3 | -0.7 | -0.8 | -0.9 | -0.2 | . | .
COc1ccc(-c2nnc(SCC(=O)c3cccs3)o2)cc1 | . | 10.2 | 3.3 | . | 0.0 | 2.2 | . | .
O=C1CC(c2cccs2)Sc2nc3ccccc3n21 (stereo unspecified) | . | 10.2 | 7.5* | . | 1.6* | 3.3 | 1.2 | 7.4*
COc1ccc(S(=O)(=O)N[C@H]2CC[C@@H](CC(=O)N3CCC(Cc4ccccc4)CC3)O[C@@H]2CO)cc1 | 16.8 | . | . | . | . | . | . | .
O=[N+]([O-])c1ccccc1N/N=C/c1c[nH]c2ccccc12 | 43.4* | 20.6* | 10.7* | . | 2.5* | 2.7 | 1.4 | 17.2*
O=C(NCCN1CCc2ccccc2C1)C1CCN(S(=O)(=O)N2CCCCC2)CC1 | -9.0 | -2.1 | -2.2 | -0.8 | -0.7 | 0.5 | . | .
COc1ccc(-c2csc(C(O)c3cccc(OC)c3)n2)cc1 (stereo unspecified) | 10.9 | 0.2 | -2.0 | 1.7 | -1.0 | -0.7 | . | .
Cc1ccc(C2=Nc3ccccc3N=C(C(Cl)Cl)C2)cc1 | -17.8 | 19.1* | 16.9* | 13.2 | 2.8* | 3.8* | 1.3 | 9.9*
Fc1ccc(OCc2nnc(-c3ccccc3Br)o2)c(Cl)c1 | 67.1* | 10.8* | 7.1* | 4.4 | -0.3 | 1.4 | 0.6 | 3.3
O=C(C[C@H]1CC[C@@H]2[C@H](COC[C@@H](O)CN2CCc2ccccc2)O1)NCc1ccc(F)cc1 | -5.6 | . | . | . | . | . | . | .
COc1ccccc1CN=c1c([N+](=O)[O-])nn(-c2ccc3c(c2)OCCO3)n1O | . | 11.4* | 9.0* | . | 0.5 | 3.1 | 0.2 | 2.6
CCCC(=O)n1nc(-c2ccc(Cl)cc2)nc1SC | 33.3 | 6.8 | 0.6 | . | -0.4 | 0.5 | . | .
CCCCCOc1ccc(NS(C)(=O)=O)cc1 | 17.5 | 2.5 | 8.0* | 10.3 | -0.1 | 0.9 | 0.2 | 3.9
CCCOc1ccc(OCCSc2ncccn2)cc1 | . | 9.8 | 6.8* | . | -0.1 | 2.5 | 1.3 | 4.8
CCOC(=O)C/C(=N\Nc1ncnc2ccccc12)c1ccccc1 | 42.8* | 5.9 | 11.1* | 27.0 | 0.8 | 1.6 | 0.0 | 4.9
Cc1cnc(NC(=O)c2cc3c(s2)CCCC3)s1 | . | 2.8 | 9.0* | . | 0.1 | 1.9 | 1.6 | 7.0*
COc1cccc(C(=O)NNC2=C(C(=O)C(F)(F)F)CCC2)c1 | . | 7.6 | 1.6 | 4.1 | -0.6 | 1.6 | . | .
c1ccc(N2CC3CCc4ccccc4C3=N2)cc1 (stereo unspecified) | . | 7.0 | 12.2* | ? | 1.4* | 1.2 | 1.0 | 12.0*
O=C(Cc1cccs1)Nc1cccc(-c2nc3cc4ccccc4cc3[nH]2)c1 | . | 13.2* | 9.4* | 30.0 | 0.9 | 2.7 | 1.8 | 5.4
Cc1ccccc1-c1cnc2c(c1)C(=O)N([C@@H](C)CO)C[C@H](C)[C@H](CN(C)Cc1cncnc1)O2 | 0.1 | . | . | . | . | . | . | .
CC(=O)c1c(C)[nH]c(C(=O)OCC(=O)Nc2cc(Cl)ccc2[N+](=O)[O-])c1C | . | 0.8 | 7.0* | -16.3 | -0.8 | 0.4 | -0.5 | -0.1
C=CCN1C(=O)N(CC=C)c2cccc3cccc1c23 | -9.2 | -2.0 | 2.1 | 2.8 | -0.6 | -0.2 | . | .
C[C@@H]1CN([C@H](C)CO)C(=O)Cc2cc(NC(=O)Nc3ccc(F)cc3)ccc2O[C@H]1CN(C)C(=O)Nc1ccc(C(F)(F)F)cc1 | 0.9 | . | . | . | . | . | . | .
Cc1noc(C)c1NC(=O)Nc1ccc2c(c1)C(=O)N([C@H](C)CO)C[C@@H](C)[C@H](CN(C)S(C)(=O)=O)OCCCC[C@@H](C)O2 | -3.5 | . | . | . | . | . | . | .
COc1ccc2c(=O)c(-c3nc(C)cs3)coc2c1 | . | 13.8* | 7.0* | . | 1.1* | 4.1* | 1.9 | 14.3*
SMILES | esBAF inh | hgDAF-12 ag | hcDAF12 agonist | Wnt act | ssDAF-12 act | DAX1 StAR inh | LXR ag | hcDAF12 ag
COc1cc(/C=C/c2nc3ccccc3c(=O)[nH]2)cc(Br)c1O | 17.9 | 1.6 | 2.7 | 1.0 | -1.0 | -0.3 | . | .
CN1CCc2c(sc3c2C(=O)NC(c2ccccn2)N3)C1 (stereo unspecified) | 3.9 | -0.2 | -0.8 | . | -1.1 | 0.2 | . | .
CNc1cnn(-c2ccc(C)cc2)c(=O)c1Cl | 18.5 | 10.1 | 8.1* | -0.9 | 0.6 | 2.9 | 1.1 | 9.1*
O=C(C[C@@H]1CC[C@@H]2[C@H](COC[C@H](O)CN2Cc2cc(F)ccc2F)O1)NCc1ccc(Cl)cc1 | 1.7 | . | . | . | . | . | . | .
Oc1cccc2ccc(/C=C/c3c(F)cccc3Cl)nc12 | . | 17.6* | 9.5* | 15.1 | 2.0* | 3.7* | 1.5 | 9.6*
C=CCOn1c(=O)c(-c2cc3ccccc3o2)[n+]([O-])c2ccccc21 | 54.4* | 12.0* | 11.1* | . | 1.8* | 2.4 | 0.4 | 5.5
CC=Cc1ccc2n(c1=O)C[C@@H]1[C@@H](CO)[C@H](C(=O)NCCC)[C@H]2N1CC1CCCC1 (mixture of isomers) | 1.0 | . | . | . | . | . | . | .
COCC(=O)N1C[C@@H]2[C@H](c3ccccc31)[C@@H](CO)N2C(=O)C1CCCCC1 | -1.1 | . | . | . | . | . | . | .
COc1c(-c2ccc(O)cc2)oc2cc(O)cc(O)c2c1=O | 3.6 | -0.7 | -1.2 | -0.5 | -1.0 | 1.4 | . | .
Cc1ccc(-c2nnc(-c3cccc4ccccc34)o2)cc1 | 54.4* | 7.3 | 7.6* | 0.9 | 1.2* | 0.6 | 1.9 | 20.7*
Cc1cc(C)c2oc(-c3ccc(C)c(NC(=S)NC(=O)c4cccs4)c3)nc2c1 | . | 6.9 | 7.7* | . | 0.7 | 0.2 | -0.2 | 4.0
CCOC(=O)COn1c(=O)c(-c2cc3ccccc3o2)[n+]([O-])c2ccccc21 | 52.2* | 8.6 | 9.3* | 20.6 | 1.0* | 2.5 | 1.5 | 14.4*
COc1ccc(/C=C/C(=O)N2CCCc3ccccc32)cc1 | . | 2.6 | -1.0 | -4.3 | -1.4 | 0.4 | . | .
C/C(=N\O)c1sc(-c2ccccc2)nc1C | . | 11.9* | 11.5* | 64.5* | 1.1* | 3.8* | 1.1 | 7.2*
O=C(NCCN1CCc2ccccc2C1)C1CCN(S(=O)(=O)N2CCC3(CC2)OCCO3)CC1 | . | 1.4 | 7.5* | -0.3 | 0.6 | -0.5 | -0.1 | 0.8
CN/N=C(\Cc1nc2ccccc2[nH]1)c1ccc([N+](=O)[O-])cc1 | . | 4.5 | 7.0* | -0.9 | -0.9 | -0.8 | 0.1 | 7.8*
Cc1cc(OC(C)CCN2CCC(C(O)(c3ccccc3)c3ccccc3)CC2)ccc1Br (stereo unspecified) | . | 6.4 | 6.8* | . | -0.8 | -0.9 | -0.3 | 3.5
c1ccc(Oc2cccc(OCCn3cncn3)c2)cc1 | . | -0.8 | -1.7 | 3.0 | -1.1 | 0.1 | . | .

Source: PubChem BioAssay (several laboratories)
